KLF5 inhibitor: KLF5 expression inhibitors, primary screen, DLD-1 cells, luminescence | DLD-1 KLF5 promoter-luciferase reporter | inhibition, % at 5 µM | 0.23% of 290,000 active | AID 1700, 2009;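 active = inhibition above a per-plate limit of that plate's mean compound inhibition plus 3 SD, cut at about 60% in these data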;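 note: 0% = DMSO wells and 100% = LY294002 at 200 µM; higher means less KLF5 promoter-driven luciferase light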
APP 5UTR inh: inhibitors of APP translation via 5'UTR reporter, primary screen, APP 5'UTR luciferase, SH-SY5Y cells; inhibition, % at 2 µM; 0.82% of 190,000 active; SH-SY5Y APP 5'UTR-luciferase reporter, luminescence; AID 1285, 2008;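 active = inhibition above a set limit, derived from the sample mean plus 3 SD, cut at about 45% in these data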
IEC-6 cytotox: cytotoxicity in IEC-6 intestinal epithelial cells, primary screen, cytotoxicity control for KLF5 inhibitor project, cell-based, luminescence; IEC-6 cytotoxicity, luminescence viability; 0.78% of 290,000 active; inhibition, % at 5 µM;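 note: 0% = plate median of test compound wells and 100% = cytotoxic reference compound wells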
BaF3 tox: parental Ba/F3 cell viability inhibition, counter-screen for JAK2V617F inhibitor project, murine pro-B, CellTiter-Glo luminescence | AID 1486, 2009 | inhibition, % at 5.6 µM | 1.1% of 220,000 active | CellTiter-Glo ATP luminescence;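 active = inhibition above a per-campaign cutoff, the mean inhibition of all tested compounds plus 3 SD, cut at about 27% in these data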;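 note: 0% = DMSO wells and 100% = JAK Inhibitor I control wells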
Ba/F3 V617F tox: reduced viability of JAK2V617F-dependent Ba/F3 cells, primary screen, JAK2V617F inhibitor project, cell-based, Ba/F3 EpoR-JAK2V617F, luminescence | 1.1% of 220,000 active | ATP luminescence | AID 1446, 2008 | inhibition, % at 5.6 µM;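 active = inhibition above the campaign mean plus 3 SD over all tested compounds, cut at about 24% in these data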;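 note: cytokine-independent growth of Ba/F3 cells driven by EpoR plus mutant JAK2; 0% = DMSO-treated cells and 100% = JAK inhibitor I control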
IEC-6 tox confirm: cytotoxic compounds in IEC-6 epithelial cells, confirmation, cytotoxicity control, cell-based, luminescence | shares compounds with IEC-6 cytotox | IEC-6 rat intestinal epithelial viability | inhibition, % at 5 µM | 63% of 1,900 active;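 note: 0% = vehicle and 100% = reference cytotoxic drug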
Active calls of the source: *; / = no result given. Most compounds without a hit are left out; they make up all but 1.8% or so of the library. Cut-off read from the data, not from the text of the source, unless noted: active = inhibition above about 22%; inactive = the rest.

SMILES	KLF5 inhibitor	APP 5UTR inh	IEC-6 cytotox	BaF3 tox	Ba/F3 V617F tox	IEC-6 tox confirm
Cc1ccc(-c2csc(Nc3ccccn3)n2)cc1	-8.9	/	1.5	/	/	/
CC(=O)/C(C#N)=C1\NC(=O)C(Cc2ccc(F)cc2)S1 (stereo unspecified)	-12.2	/	71.5*	2.3	2.6	48.0*
COCCNC(=S)N/N=C(\C)c1ccccc1O	40.4	78.6*	85.2*	8.7	1.4	17.8
Cc1ccc(Nc2nc(N3CCOCC3)nc(N3CCOCC3)n2)cc1C	-5.9	/	84.3*	/	/	88.2*
COc1ccc(/C=C/c2c(-c3ccc(OC)cc3)oc3ccc(-c4ccc(OC)cc4)cc23)cc1	-3.8	/	3.5	/	/	/
Cc1ccc(C)c(S(=O)(=O)N2CCNCC2)c1	-22.2	-5.7	-1.3	7.6	-0.6	/
Cc1cccc2cc(/C=N/NC(=O)c3ccncc3)c(Cl)nc12	-7.0	/	8.5	-3.5	-1.7	/
COc1ccccc1Nc1c2c(nc3ccccc13)CCC2	13.7	/	47.9*	/	/	30.9*
O=C(NNC(=O)c1cnccn1)c1ccc(Cl)c(Cl)c1	19.4	/	37.1*	/	/	21.6
O=C(NC(=S)NCc1cccnc1)c1ccc([N+](=O)[O-])cc1	-4.8	1.6	0.3	2.3	-2.1	/
COc1ccc(/C=N/Nc2nnc(C)n2N)cc1OC	10.1	-3.1	101.6*	10.6	6.7	4.0
O=C(Nc1ccc2oc(-c3ccncc3)nc2c1)c1ccccc1	-32.4	-0.9	-1.7	-0.2	-3.1	/
CCc1c(C)nc2ncnn2c1NCCc1ccc(OC)cc1	17.2	19.5	24.4*	57.4*	63.0*	23.7*
CN(C)c1cccc(/C=C(\C#N)c2ccccc2)c1	-24.7	/	77.0*	76.4*	81.4*	56.1*
Cc1ccc(C(=O)/C=C/Nc2cccc([N+](=O)[O-])c2)o1	-29.4	-111.5	-2.0	5.0	-0.8	/
Cc1ccc(-n2ncc(Br)c(Br)c2=O)cc1	-5.1	94.5*	101.7*	106.0*	101.2*	29.8*
O=c1[nH]c(-c2ccccn2)nc(C(F)(F)F)c1Br	59.8	6.2	68.1*	27.6*	9.2	24.4*
COc1ccc(N(CC(=O)N2CCN(c3cccc(C)c3C)CC2)S(=O)(=O)c2c(C)noc2C)cc1	7.2	/	0.4	/	/	/
O=C(COC(=O)CCC(NC(=O)OCc1ccccc1)C(=O)OCC(=O)Nc1ccccc1)Nc1ccccc1 (stereo unspecified)	-10.5	14.1	-0.8	0.1	-2.6	/
O=C(N/N=C/c1ccccn1)c1ccc(Cl)c(Cl)c1	-4.3	/	22.5*	/	/	11.4
COc1ccc(C(=O)NCCNc2nc3ccc(C)cc3cc2C#N)cc1OC	-57.8	/	0.1	/	/	/
C=CCNC(=O)c1c(Br)cnn1-c1ccc(C)cc1	-138.1	-75.7	-0.8	2.6	-3.9	/
O=C(O)c1ccc(NC2=C/C(=N/S(=O)(=O)c3ccccc3)c3ccccc3C2=O)cc1	4.3	6.4	25.0*	5.3	-0.5	-10.2
CCN(CC)c1ccc(/C=N/NC(=O)c2cnccn2)cc1	7.1	73.7*	43.4*	73.5*	78.2*	55.9*
COC(=O)[C@@H]1Cc2c([nH]c3ccccc23)C(C)(C)N1C(=O)CCl	-35.3	/	95.1*	/	/	35.7*
SMILES	KLF5 inhibitor	APP 5UTR inh	IEC-6 cytotox	BaF3 tox	Ba/F3 V617F tox	IEC-6 tox confirm
Cc1nnc(N/N=C/c2cc([N+](=O)[O-])c(N3CCC(C)CC3)cc2N2CCC(C)CC2)n1N	44.4	5.5	103.2*	5.5	2.2	12.0
Cc1ccc(NC(=O)c2nc(S(=O)(=O)Cc3ccccc3C)ncc2Cl)cc1C	6.0	/	31.2*	/	/	16.3
CCOc1ccc(N(Cc2cc3ccc(C)cc3[nH]c2=O)S(=O)(=O)c2ccccc2)cc1	24.5	/	22.0*	/	/	-5.8
O=C(O)Cc1ccc2c(c1)N(S(=O)(=O)c1cccs1)CC(C(=O)O)O2 (stereo unspecified)	-24.8	/	-5.7	/	/	/
COc1ccc(NC(=S)Nc2ccc(Oc3ccccc3)cc2)cc1	-44.4	-21.3	-4.8	7.8	-1.6	/
CN(Cc1ccccc1)C1=CC(=[N+]2CCCCC2)CC(C)(C)C1	20.0	/	33.7*	78.8*	97.8*	18.6
COc1ccc(C(=O)Nn2c(CC(C)C)nc3cc(Cl)ccc3c2=O)c(OC)c1	-2.9	/	-4.7	/	/	/
COc1ccc(NC(=O)/C(=C\c2ccc(F)cc2)NC(=O)c2ccco2)cc1	-11.2	/	0.6	/	/	/
O=C1c2cccc3cccc(c23)C(=O)N1CC1CCN(CC(O)COCc2ccc3c(c2)OCO3)CC1 (stereo unspecified)	-22.9	1.0	-4.0	9.8	11.2	/
C/C(=N\NC(=O)Cc1ccc(Cl)cc1)c1ccccc1O	-6.9	/	28.3*	/	/	29.0*
CN(C)c1ccccc1C(=O)c1ccccc1N(C)C	-18.0	90.9*	74.0*	75.1*	76.6*	22.1*
O=[N+]([O-])c1ccc(CN2CCOCCOCCN(Cc3ccc([N+](=O)[O-])cc3)CCOCC2)cc1	-19.9	8.3	-3.4	2.4	-1.3	/
Cc1ccc2[nH]c(-c3ccccc3)cc(=O)c2c1	56.8	91.0*	87.7*	81.1*	85.7*	57.4*
COc1ccc(Nc2nc(N)c([N+](=O)[O-])c(N3CCOCC3)n2)cc1	-18.7	/	-3.1	-0.3	-0.7	/
Nc1nonc1-n1nnc(C(=O)N/N=C/c2cc(Br)ccc2O)c1CNc1ccccc1	28.3	/	39.2*	/	/	41.1*
Cc1c(C(=O)NC2CCCCC2C)oc2ccccc12 (stereo unspecified)	-47.9	/	5.7	/	/	/
Cc1cc(NC(c2ccc(Cl)cc2)c2ccc3cccnc3c2O)no1 (stereo unspecified)	51.2	79.4*	39.3*	55.1*	5.8	72.0*
Cc1oc(-c2cccc(Cl)c2)nc1CN1CCC(C(=O)NCCCN2CC(C)CC(C)C2)CC1 (stereo unspecified)	-26.7	/	22.1*	/	/	52.9*
O=c1cc(-c2ccccc2)[nH]c2cc(Cl)ccc12	60.9	94.7*	57.2*	45.7*	80.4*	57.8*
CCOC(=O)C[N+](CC)(CC)CC#Cc1ccccc1	-27.9	-5.0	1.2	2.4	-0.1	/
CCn1c(=O)c2ccccc2n2c(SCC(=O)N3CCc4ccccc4C3)nnc12	-1.5	1.1	-3.1	1.6	-2.0	/
O=C(NCc1cccnc1)c1ccc(NC(=O)c2ccc([N+](=O)[O-])cc2)cc1	-20.2	/	87.1*	/	/	59.0*
CC(C)NC(=S)N/N=C/c1cc(Br)ccc1O	-13.8	-9.8	94.5*	2.8	-6.1	0.5
O=c1c(Br)c(Br)cnn1-c1ccccc1	-13.3	95.5*	101.6*	50.2*	101.2*	45.6*
COc1cc(/C=N/NC(=S)NC2CC3C=CC2C3)cc(OC)c1OC (stereo unspecified)	-20.8	/	27.9*	-5.9	3.5	1.7
Cc1ccccc1CN(C)C(=O)c1ccc2ccccc2n1	17.1	/	2.6	/	/	/
COc1ccc(CCN(C)c2ncnc3sccc23)cc1OC	-13.7	1.9	-0.8	0.6	4.7	/
COc1cccc(/C=N/NC(=O)c2cc3c(OC)cccc3[nH]2)c1OC	-4.4	1.6	-1.1	5.7	1.5	/

Screening data from PubChem.
